Source: PubChem BioAssay
The entries come from a sample that favours hits as a whole.
KDM5B inhibitor – blocks human KDM5B histone demethylase activity | AID 1347165 | KDM5B demethylase, FDH-coupled NADH fluorescence (FDH is formaldehyde dehydrogenase) | actives 2.6% (n = 220,000) | Potency, µM (highest dose often 57.7 µM), most hits filed as inhibitors; active = well fitted inhibition curve with a large enough effect; note: nearly all actives have a fitted effect of over 70% in size
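Inhibition is measured as reduced NADH fluorescence generation from FDH coupling to formaldehyde release. Truncated KDM5BΔAP at 200 nM final acts on H3K4me3 peptide (12.5 µM in substrate mix) in pH 7.5 HEPES buffer with Tween-20, 30 min, room temperature.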
Hits are given with their value; n = inactive.

SMILES	KDM5B inhibitor
Cc1cccc(C(C)C)c1NC(=O)CCl	n
COCc1ccc2c(c1)c(OC(C)(C)C(=O)NCCN(C)C)nn2Cc1ccccc1	32µM
CN(CC(=O)NC(=O)NCc1ccccc1)CC(=O)Nc1ccc(Cl)cc1	n
NC(=O)Cn1ccc2cc(OCC3CCN(C(=O)CCc4ccccc4)CC3)cnc21	32µM
O=S(=O)(NCCc1ncc2ccccn12)c1ccc(Br)cc1	n
O=C(CCc1nc2ccccc2c(=O)[nH]1)N1CCCCC1	n
COc1ccc(-c2ccc3c(c2)C(=O)N2CC[C@H](NC(=O)C4CCCC4)[C@H]2C(=O)N3)c(OC)c1	32µM
CCc1ccc(NC(=O)N2CCc3c(c4ccccc4n3C)C2)cc1	28.2µM
Cc1cc2ccccc2n1CC(=O)NCC(=O)N1CCCC1	n
O=C(NCc1ccccc1)N1CCCC(c2nccn2CC2CCC2)C1 (centres undefined)	n
CC(C)CCn1nc(C(=O)OC(C)C(=O)N2CCCc3ccccc32)c2ccccc2c1=O (centres undefined)	n
O=S(=O)(c1ccc2c(c1)OCCO2)c1nc(-c2ccco2)oc1NCCCN1CCOCC1	n
COc1ccccc1-c1nc(N2CCOCC2)cc2c1CN(c1ccccc1)C2=O	35µM
NC(=O)CN1CCCC(C(=O)O)C1 (centres undefined)	n
c1ccc(-n2cc(CN3CCCCC3c3ccccn3)nn2)cc1 (centres undefined)	28µM
O=C(C1CC1)N1Cc2ccccc2NC(=O)C12CCNC2 (centres undefined)	n
CCCN1CCC2(CCN([S+](=O)([O-])c3cccs3)CC2)Oc2ccccc21	n
FC(F)(F)c1ccc(/C=N/Nc2ccccc2Cl)cc1	n
COc1ccc(S(=O)(=O)N2CC(Oc3ccccc3-c3noc(C)n3)C2)cc1	n
COc1ccccc1C(=O)NCCC(=O)N1CCCCC1	n
O=C1CC(c2noc(-c3ccco3)n2)CN1C1CCCCC1 (centres undefined)	n
CCOc1ccccc1-c1noc(CN2CCCc3c(C(=O)NC(C)C)cccc32)n1	n
O=C(CN1CCN(CC(=O)Nc2ccc(F)cc2)CC1)NCCc1c[nH]c2ccccc12	n
COc1ccc(C(=O)N2CCC3(CC2)C(=O)Nc2ccccc23)cc1	n
COc1cccc(C(=O)N2CC(Oc3ccc(-c4nc(-c5ccccc5)no4)cc3)C2)c1	n
SMILES	KDM5B inhibitor
COc1ccc(-c2ccc3c(c2)C(=O)N2C[C@@H](NS(=O)(=O)c4ccc(F)cc4)C[C@H]2C(=O)N3)c(OC)c1	35.5µM
COc1ccc2cc(C(=O)N3CCN(S(=O)(=O)c4ccc(C)cc4C)CC3)c(C)nc2c1	n
CN1CCCC1COc1ccc2c(n1)CN(Cc1ccc(F)cc1)C(=O)CO2 (centres undefined)	n
COCCCNC(=O)Cc1c(C)c2c(O)cc(C)cc2oc1=O	n
N#CCC(=O)Nc1ccc(C(=O)OCc2ccc(Cl)c(Cl)c2)cc1	n
Cc1ccc(C(=O)COC(=O)c2ccccc2C(=O)c2ccc(-c3ccccc3)cc2)cc1	n
O=S(=O)(c1ccc(Sc2ccc(Br)cc2)nc1)N1CCCCC1	n
Cc1ccc(-c2ncc3c(n2)OCCN(c2ccccc2)C3=O)cc1F	n
Cc1noc(C(C)Nc2ccc(N3CCCC3=O)c(Cl)c2)n1 (centres undefined)	n
Cn1ccc(NC(=O)CCc2nc(-c3ccccc3)no2)n1	n
CC(=O)NC1(C)CCCN(Cc2cc(-c3ccccc3)cs2)C1 (centres undefined)	n
Fc1ccc(-c2noc(CCc3nc4ccccc4[nH]3)n2)cc1	n
Cn1cccc1C(=O)N1CC(Oc2ccc(-c3nc(-c4ccccc4)no3)cc2)C1	28µM
CCCN(CCC)c1ccc(NC(=O)c2ccccc2Cl)cc1C(=O)O	n
COc1ccc(-n2nnnc2SCc2cc(=O)oc3cc(C)ccc23)cc1	n
CCOc1ccccc1N(CC(=O)NC(C)CC)S(C)(=O)=O (centres undefined)	n
CCCCS(=O)(=O)N[C@@H]1CN(C2CCOCC2)C[C@H]1CN(C)C	n
CCNC(=O)C1Cc2cc(S(=O)(=O)N(CC)CC)ccc2N1C(C)=O (centres undefined)	n
CCCNC(=O)C12CC3CC(C1)CC(c1ccccc1)(C3)C2	n
Cn1c(=O)c2c(ncn2CC(COCc2cccc(F)c2)OCc2cccc(F)c2)n(C)c1=O (centres undefined)	n
Cn1ccc(NC(=O)C2(C)CCc3cnc(Nc4ccccc4)nc32)n1 (centres undefined)	n
COc1ccc(Nc2nc3ccccc3nc2NS(=O)(=O)c2ccc(F)cc2)cc1	n
Cc1ccc(NC(=O)CN(C)C(=O)c2cc3cc(Cl)ccc3nc2C)cc1	n
COCCNC(=O)[C@@H]1C[C@@H](c2ccc(F)cc2)N([S+](=O)([O-])c2ccccc2)C1	n
Cn1nc(C(=O)N(Cc2ccccc2F)C2CC2)c2ccccc2c1=O	n
